In article PMC4552634, “A New Set of Chemical Starting Points with Plasmodium falciparum Transmission-Blocking Potential for Antimalarial Drug Discovery” (PLoS ONE, 2015):
About 3,200 (25%) of roughly 13,000 compounds showed an effect of 50% or more. Some of the results follow.

Test system: P. falciparum stage V gametocytes
Design: BacTiter-Glo ATP luminescence viability of purified stage V gametocytes in 384-well plates, per cent inhibition versus DMSO
Conditions: 48 h, 5 µM; inhibitor

Structure (SMILES) | % Inhibition [%]
N#Cc1ccc(N[C@@H](CC2CCCCC2)C(=O)N[C@@H]2CCCc3ccccc32)c2ccccc12 [TCMDC-136633] | 13.98
CCCCN(CCCC)CCCCNc1c2ccc(Cl)cc2nc2ccc(OC)cc12 [TCMDC-137460] | 99.56
CN1CCC(N2CCN(Cc3ccc(-c4ccc(-c5nc6ccccc6[nH]5)s4)cc3)CC2)CC1 [TCMDC-133851] | 67.23
C[C@H](NC(=O)c1c(CN2CCC(NC(=O)CC(C)(C)C)CC2)c(-c2cccs2)nc2ccccc12)C1CCCCC1 [TCMDC-141792] | 25.58
CCN(CC)c1ccc(C(=O)Cn2ccc(=N)cc2)cc1 [TCMDC-139029] | -2.203
N#Cc1ccc(-c2ccc(C(=O)NCCCCN3CCC(c4cc(Br)c5c(c4OCC(N)=O)CCCC5)CC3)cc2)cc1 [TCMDC-135263] | -29.4
CN1CCN(c2ccc(Nc3ncc([N+](=O)[O-])c(Nc4ccccc4O)n3)cc2)CC1 [TCMDC-141372] | 99.51
O=C(NCc1cccc(F)c1)c1ccc(O)c(-c2cc(Cl)cc(Cl)c2)c1 [TCMDC-140157] | -3.983
O=C(NC1CCN(Cc2ccccc2)CC1)c1cc(-c2ccncc2)nc2ccc(Cl)cc12 [TCMDC-124995] | 9.958
NC(N)=Nc1nc(-c2cccc(NC(=O)CCCCCCCON3C(N)=NC(N)=NC34CCCCC4)c2)cs1 [TCMDC-140420] | -29.14
O=C(Nc1ccc(C(F)(F)F)cc1)c1cccc(S(=O)(=O)NC2CCN(CC3CCCCC3)C2)c1 (stereo not shown) [TCMDC-132485] | -55.81
CN(C)CCNC(=O)c1ccc(-c2cnc3ccc(NCc4ccc(Cl)c(Cl)c4)nn23)cc1 [TCMDC-136678] | 106.7
CCCCNCc1ccc(-c2nc(CN(CCCN3CCN(C)CC3)C(=O)Nc3cccc(Cl)c3)cs2)cc1 [TCMDC-141637] | 88.1
Cc1cc(N2Cc3ccccc3C2)nc(Nc2cccc(C#N)c2)n1 [TCMDC-134199] | -14.79
CCN1CCC(N(Cc2ccc(-c3ccc(C(F)(F)F)cc3)cc2)C(=O)Cn2c(CCc3cccc(F)c3F)cc(=O)c3cn(C)nc32)CC1 [TCMDC-141156] | 59.01
FC(F)(F)Oc1ccc(Nc2cc(-c3ccncc3)nc(-c3cccnc3)n2)cc1 [TCMDC-125416] | 22.38
O=C(Nc1cccc(-c2cccc(-c3nc4ccccc4[nH]3)c2)c1)Nc1ccc2c(c1)OCO2 [TCMDC-133167] | 2.88
c1cc2nc(CCCCc3nc4ccc(C5=N[C@H]6CCCC[C@H]6N5)cc4[nH]3)[nH]c2cc1C1=N[C@H]2CCCC[C@H]2N1 [TCMDC-137233] | 16.03
COc1ccc2c(NN=Cc3ccccn3)ccnc2c1 [TCMDC-142028] | -6.659
COc1ccc(-c2cc(-c3nc4ccc(C(=O)N5CCOCC5)cc4[nH]3)c(=O)n(C)c2)cc1OC [TCMDC-135055] | 52.78
COc1ccc(Cc2c(C)nc3nc(N)nc(N)c3c2C)cc1OC [TCMDC-137649] | 1.878
CS(=O)(=O)c1ccc2nc(-c3cc(-c4ccc(OCCN5CCOCC5)cc4)cnc3N)[nH]c2c1 [TCMDC-133720] | 8.028
O=C(/C=C/c1ccc(Cl)cc1)NCCCCCN1CCCN(C(=O)Nc2cccc(Cl)c2)CC1 [TCMDC-136102] | -54.14
COc1ccc(Cl)cc1NC(=O)C(C)N1CCN(S(=O)(=O)c2ccccc2F)CC1 (stereo not shown) [TCMDC-123567] | -51.26
COc1ccc2nccc(NCC3(O)CCN(CC(O)c4ccc5c(c4)NC(=O)CS5)CC3)c2n1 (stereo not shown) [TCMDC-141462] | 18.04

Structure (SMILES) | % Inhibition [%]
COc1ccc(CCNC(=O)c2ccccc2O)cc1-c1ccc(C(C)(C)C)cc1 [TCMDC-136182] | 40.5
COc1cc(-c2nc3c4ccccc4c4ccccc4c3[nH]2)cc(OC)c1OC [TCMDC-123980] | 2.227
O=C(/C=C/c1ccc(Cl)c(Cl)c1)NCC1CCCC(CN2CCC(c3c[nH]c4ccccc34)CC2)C1 (stereo not shown) [TCMDC-139490] | -31.4
N#Cc1cccc(NC(=O)Nc2cccc(OC3CCN(Cc4ccccc4)CC3)c2)c1 [TCMDC-139545] | 11.02
CC(=O)N[C@H](C(=O)Nc1ccc(-c2ccc(-c3nc4ccc(C(F)(F)F)cc4[nH]3)cc2)cc1)C(C)C [TCMDC-136854] | -3.438
N=C1SC(=Cc2cn[nH]c2-c2ccc(F)cc2)C(=O)N1c1nccs1 [TCMDC-123515] | 2.084
Cc1ccccc1CNc1noc(-c2c(F)cccc2Cl)n1 [TCMDC-133373] | 21.36
NC(=O)c1ccccc1OCC(=O)Nc1cccc(-c2ccc(-c3nc4ccc(C(F)(F)F)cc4[nH]3)cc2)c1 [TCMDC-132132] | -3.438
Cc1cc(F)ccc1-c1nc(NCCCN2CCCC2=O)nc2c1ccc(=O)n2-c1c(F)cccc1F [TCMDC-141433] | -74.9
COc1ccc2c(c1C1CCN(CCCCNC(=O)c3ccc(NC(=O)c4ccc(Cl)cc4)cc3)CC1)CCCC2 [TCMDC-138553] | 46.07
Cc1cc(NC(=O)NCCN2CCC(NS(=O)(=O)c3ccccc3F)CC2)c2ccccc2n1 [TCMDC-136137] | 1.757
O=C(Nc1ccc(N2CCCN(Cc3cccc(F)c3)CC2)cc1)c1ccccc1 [TCMDC-135014] | -40.3
Cc1c(C(=O)NCc2ccncc2)sc2nc(-c3cccc([N+](=O)[O-])c3)cn12 [TCMDC-124992] | -38.46
CNC(=O)C(NC(=O)c1ccccc1C(=O)OC)c1ccccc1 (stereo not shown) [TCMDC-137226] | 6.158
CCc1ccc(NC(=O)c2ccc(CN3CCCN(CC4CCCCC4)CC3)cc2)cc1 [TCMDC-136437] | -21.72
Cc1ccccc1OCC(O)CN1CCC(C2CCN(CC(O)COc3ccccc3C)CC2)CC1 (stereo not shown) [TCMDC-131841] | 97.67
Nc1nc(N)c2c(ccc3c2ccn3Cc2cccc(F)c2)n1 [TCMDC-137810] | 101.3
CCCN(CCC)CCOc1ccc(C(O)(C#CC(O)(c2ccc(OCCN(CCC)CCC)cc2)c2cccc(Cl)c2)c2cccc(Cl)c2)cc1 (stereo not drawn) [TCMDC-137200] | 105.4
O=C(NCCCCN1CCC(c2nc3ccccc3s2)CC1)c1cc2ccccc2[nH]1 [TCMDC-132779] | 6.014
Cc1onc(-c2ccccc2)c1-c1nc(NC2CCCC(C)C2)no1 (stereo not shown) [TCMDC-134202] | -14.49
O=C(Nc1cccc(C2=NCCN2)c1)Nc1cccc(C2=NCCN2)c1 [TCMDC-124304] | -0.7345
CCOC(=O)c1cccc(NC(=O)Nc2cccc(-c3ncc(OCCCN)c4c3nc(-c3nonc3N)n4CC)c2)c1 [TCMDC-136205] | 109.2
O=C(c1cc(-c2ccco2)[nH]n1)N1CCN(S(=O)(=O)c2ccc(Cl)cc2)CC1 [TCMDC-124698] | 58.01
CC(C)C[C@H](NC(=O)[C@H](Cc1ccccc1)NC(=O)CCN1C(=O)COc2ccc(C(=O)O)cc21)C(=O)NC(CC1CCCCC1)C(O)CC(=O)NCCCn1ccnc1 (stereo partly shown) [TCMDC-131640] | 6.577
CCCC1N=C(N)N=C(N)N1c1ccc(CC)cc1 (stereo not shown) [TCMDC-131300] | -2.095

Structure (SMILES) | % Inhibition [%]
O=C(NC(=S)Nc1cc(C(F)(F)F)cc(C(F)(F)F)c1)c1ccc(Cl)cc1 [TCMDC-124077] | 25.76
Cc1cccc2[nH]c(-c3ccc(-c4cccc(NC(=O)C(=O)c5cccn5C)c4)cc3)nc12 [TCMDC-136907] | 90.5
Cc1ccc(C(=O)Nc2ccc(Nc3ccnc4cc(-c5nccs5)ccc34)cc2O)cc1 [TCMDC-138298] | 75.39
O=C(NC1CCCCN(Cc2ccccc2O)C1)c1cccc(Cl)c1 (stereo not shown) [TCMDC-141745] | 70.72
CC1(C)N=C(N)NC(Nc2ccc(F)c(F)c2)=N1 [TCMDC-123533] | -23.61
COCn1ncc2cc(-c3cccc(NC(=O)c4csc(NC(C)=O)n4)c3)ccc21 [TCMDC-133146] | 24.99
CCCCN(C(=O)c1ccccc1C)c1nnc(-c2ccccc2C)s1 [TCMDC-124385] | 52.67
c1cc(-c2ccc(CN3CCCC3)cc2)cc(-c2nc3ccccc3[nH]2)c1 [TCMDC-133794] | 34.22
CS(=O)(=O)c1ccc(Nc2ncc(-c3ccc(S(C)(=O)=O)cc3)c(OCC(F)(F)F)n2)cc1 [TCMDC-138524] | 24.49
O=C(Nc1ccc(F)cc1)NC1CCN(c2ccnc3cc(Cl)ccc23)C1 (stereo not shown) [TCMDC-133407] | -45.03
N#Cc1ccc(N2CCN(Cc3ccc(-c4ccc(-c5nc6cc(C(F)(F)F)ccc6[nH]5)cc4)cc3)CC2)nc1.O=C(O)C(F)(F)F [TCMDC-133113] | -14.21
COc1cccc(CN2CCCN(Cc3cccc(NC(=O)c4ccc(-c5ccccc5)cc4)c3)CC2)c1 [TCMDC-141847] | -61.09
Cc1cc(N(CCO)CCCN2CCCCC2)nc(Nc2ccc(Cl)cc2)n1 [TCMDC-137444] | 33.27
CCNC(=O)N1CCc2ccc(Oc3nc(NCc4ccccc4OC)ncc3C)cc2CC1 [TCMDC-133414] | 17.56
CC(C)(C)c1ccc(CN2CCCCC(NC(=O)c3cc(-c4ccccc4Cl)cs3)C2)cc1 (stereo not shown) [TCMDC-134467] | -60.63
CCOc1ccccc1CNc1nccc(NCc2ccccc2OC)n1 [TCMDC-135119] | 40.21
O=C(Nc1ccc(F)cc1)NC1CCN(CCCCCNC(=O)C2CC2c2ccc(Cl)c(Cl)c2)CC1 (stereo not shown) [TCMDC-136249] | 82.82
N#CCCN1CCN(Cc2cccc(-c3ccc(-c4nc5ccccc5[nH]4)cc3)c2)CC1 [TCMDC-133852] | -22.87
CNCc1ccc(-c2cccc(CNCc3ccc(-c4ccccc4)cc3)c2)c(C(=O)OC)c1 [TCMDC-139615] | 117.6
COc1ccc(C=Cc2ccc(-c3c(C)[nH]c(C)c(Cl)c3=O)cc2)cc1OC [TCMDC-135788] | 33.6
Cc1ccc(F)cc1S(=O)(=O)Nc1cccc(CCN2CCC(N3CCCCC3)CC2)c1 [TCMDC-134068] | 67.59
O=C(/C=C/c1ccc(Cl)c(Cl)c1)NCCCN1CCC(c2c[nH]c3ccccc23)CC1 [TCMDC-139332] | 45.36
CC(C)N1CCN(c2ccc(OCCCN3CCN(c4cccc(Cl)c4Cl)CC3)c(C(F)(F)F)c2)CC1 [TCMDC-136647] | -2.358
